Experimental data from PubChem BioAssay (NCATS).
Records with an inconclusive call do not appear. Where a call stands in place of a potency, no number is given. The source made the active and inactive calls. Unless noted, calls follow the shape of the dose curve; as a rule, active = well fitted curve in the direction sought with a large enough effect; inconclusive = small, poorly fitted or top-dose-only effect, or another doubt; inactive = no such curve, though single readings can be large; an effect the other way counts as inactive or inconclusive.

Tests used:
[1] = target: Cytochrome P450 1A2 (Homo sapiens) (UniProt P05177); test: p450-cyp1a2 (AID 410; calls by dose curve; also: potency is read from the fitted curve at half-maximal effect)
Sequence of Cytochrome P450 1A2 (Homo sapiens) (P05177 whole entry, looked up): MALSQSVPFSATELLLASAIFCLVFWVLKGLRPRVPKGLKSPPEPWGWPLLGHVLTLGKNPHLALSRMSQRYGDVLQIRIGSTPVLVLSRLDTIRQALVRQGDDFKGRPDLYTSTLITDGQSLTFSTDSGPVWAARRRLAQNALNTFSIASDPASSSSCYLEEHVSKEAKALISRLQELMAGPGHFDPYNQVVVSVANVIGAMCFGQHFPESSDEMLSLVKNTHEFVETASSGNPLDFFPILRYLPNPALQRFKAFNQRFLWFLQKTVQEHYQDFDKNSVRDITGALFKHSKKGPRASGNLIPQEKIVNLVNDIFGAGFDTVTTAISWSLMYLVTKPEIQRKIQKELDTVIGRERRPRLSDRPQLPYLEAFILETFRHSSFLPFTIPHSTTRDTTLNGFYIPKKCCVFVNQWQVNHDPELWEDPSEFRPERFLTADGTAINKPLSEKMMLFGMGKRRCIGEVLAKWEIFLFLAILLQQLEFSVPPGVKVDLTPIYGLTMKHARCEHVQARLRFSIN
Method in brief: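 Human CYP1A2 (20nM) demethylated Luciferin-ME at its Km (100uM) in 100mM KPO4. After 10 min compound preincubation, NADPH regeneration ran the reaction 60 min at room temperature. Luciferin was read by luminescence, normalized to 57 uM furafylline.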

[2] = target: Glucocorticoid receptor (Homo sapiens) (UniProt P04150); test: GR-GFP Redistribution (AID 450;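 active = compounds whose dose series gives a full or clear partial fitted curve of increased nuclear translocation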; also: potency is read from the fitted curve at half-maximal effect)
Sequence of Glucocorticoid receptor (Homo sapiens) (P04150 whole entry, looked up, the tested form may be a part): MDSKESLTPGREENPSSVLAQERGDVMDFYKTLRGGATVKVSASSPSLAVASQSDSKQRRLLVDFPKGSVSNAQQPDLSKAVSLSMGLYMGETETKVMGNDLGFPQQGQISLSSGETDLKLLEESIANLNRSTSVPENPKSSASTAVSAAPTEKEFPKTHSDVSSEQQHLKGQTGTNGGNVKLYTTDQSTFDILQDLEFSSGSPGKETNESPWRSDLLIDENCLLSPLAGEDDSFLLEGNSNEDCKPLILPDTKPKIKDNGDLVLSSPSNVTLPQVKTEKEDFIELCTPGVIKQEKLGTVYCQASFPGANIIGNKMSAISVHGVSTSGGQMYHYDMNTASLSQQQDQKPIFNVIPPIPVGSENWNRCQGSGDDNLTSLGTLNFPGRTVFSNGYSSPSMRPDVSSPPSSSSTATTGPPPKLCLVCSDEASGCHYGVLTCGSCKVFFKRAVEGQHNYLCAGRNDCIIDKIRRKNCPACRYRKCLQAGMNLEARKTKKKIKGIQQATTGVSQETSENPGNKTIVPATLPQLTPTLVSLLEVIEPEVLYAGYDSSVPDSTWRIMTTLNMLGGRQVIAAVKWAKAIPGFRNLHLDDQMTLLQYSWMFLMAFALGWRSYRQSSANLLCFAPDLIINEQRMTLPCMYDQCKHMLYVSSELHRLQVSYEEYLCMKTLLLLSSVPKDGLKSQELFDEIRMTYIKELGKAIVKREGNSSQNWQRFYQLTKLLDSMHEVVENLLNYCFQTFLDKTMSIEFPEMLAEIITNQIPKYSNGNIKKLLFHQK

[3] = target: Glucocorticoid receptor (Homo sapiens) (UniProt P04150); test: GR-EFC Redistribution (AID 451; calls by dose curve; also: potency is read from the fitted curve at half-maximal effect); conditions: CHO-K1 GR-EFC translocation, beta-gal luminescence, 2 h
Method in brief: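 Translocation of GR-ED fusion to nuclear EA restores b-gal, read by luminescence after 1 h room-temperature detection. Engineered CHO-K1 biosensor cells, 1,000/well, exposed 2 h at 37 C to titrations up to 46 uM final.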

[4] = target: Mitogen-activated protein kinase 10 (Mus musculus) (UniProt Q61831); test: JNK3 AlphaScreen Assay (AID 530; active = well fitted curve in either direction with a large enough effect, not every such curve was filed as active;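 also: kinase came from lysate of stimulated human HepG2 cells; signal reports phosphorylation of biotinylated GST-cJun 1-79 at Ser73 with 10 µM ATP; series mostly up to about 57 µM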)
Method in brief: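 Room-temperature AlphaScreen kinase assay; pre-activated HepG2 lysate as JNK3 source, biotin-GST-cJun(1-79) substrate, 10 uM ATP, compound 15 min preincubation.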

[5] = target: 3',5'-cyclic-AMP phosphodiesterase 4B (Homo sapiens) (UniProt Q07343); test: qHTS Assay for Inhibitors of PDE-IV (AID 607; active = well fitted activation curve with a large enough effect in the main read-out, with a control signal flat, not every such curve was filed as active)
Sequence of 3',5'-cyclic-AMP phosphodiesterase 4B (Homo sapiens) (Q07343 whole entry, looked up): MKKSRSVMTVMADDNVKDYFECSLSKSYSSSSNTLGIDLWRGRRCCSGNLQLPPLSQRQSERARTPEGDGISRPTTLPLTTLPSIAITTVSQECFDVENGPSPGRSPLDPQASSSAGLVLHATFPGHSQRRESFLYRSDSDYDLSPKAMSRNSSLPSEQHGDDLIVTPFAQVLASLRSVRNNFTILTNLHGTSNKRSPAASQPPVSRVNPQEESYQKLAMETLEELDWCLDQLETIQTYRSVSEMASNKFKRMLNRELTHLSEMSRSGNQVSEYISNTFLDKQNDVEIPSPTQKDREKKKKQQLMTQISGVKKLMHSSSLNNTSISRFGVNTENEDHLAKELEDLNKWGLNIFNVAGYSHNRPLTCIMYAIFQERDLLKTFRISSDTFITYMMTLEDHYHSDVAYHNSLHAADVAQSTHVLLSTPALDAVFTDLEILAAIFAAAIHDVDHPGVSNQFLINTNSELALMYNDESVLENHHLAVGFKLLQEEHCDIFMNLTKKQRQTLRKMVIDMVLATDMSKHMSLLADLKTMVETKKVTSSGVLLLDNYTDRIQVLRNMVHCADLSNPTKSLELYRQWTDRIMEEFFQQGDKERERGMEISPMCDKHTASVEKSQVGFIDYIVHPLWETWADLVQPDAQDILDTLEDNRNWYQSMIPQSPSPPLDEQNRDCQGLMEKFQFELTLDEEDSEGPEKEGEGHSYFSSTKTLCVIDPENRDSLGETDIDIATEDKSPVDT
Method in brief: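 Live HEK293 cells with a modified cyclic nucleotide-gated (CNG) channel report intracellular cAMP via membrane-potential dye fluorescence (ex 535/em 590 nm). Endogenous PDE-IV was targeted. Compounds were tested at up to 22.9 uM final; RO 20-1724 100 uM served as control.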

[6] = target: Cytochrome P450 2C9 (Homo sapiens) (UniProt P11712); test: qHTS Assay for Inhibitors and Substrates of Cytochrome P450 2C9 (AID 883); also: nearly all actives have a fitted effect of over 60% in size; also: potency is read from the fitted curve at half-maximal effect
Sequence of Cytochrome P450 2C9 (Homo sapiens) (P11712 whole entry, looked up): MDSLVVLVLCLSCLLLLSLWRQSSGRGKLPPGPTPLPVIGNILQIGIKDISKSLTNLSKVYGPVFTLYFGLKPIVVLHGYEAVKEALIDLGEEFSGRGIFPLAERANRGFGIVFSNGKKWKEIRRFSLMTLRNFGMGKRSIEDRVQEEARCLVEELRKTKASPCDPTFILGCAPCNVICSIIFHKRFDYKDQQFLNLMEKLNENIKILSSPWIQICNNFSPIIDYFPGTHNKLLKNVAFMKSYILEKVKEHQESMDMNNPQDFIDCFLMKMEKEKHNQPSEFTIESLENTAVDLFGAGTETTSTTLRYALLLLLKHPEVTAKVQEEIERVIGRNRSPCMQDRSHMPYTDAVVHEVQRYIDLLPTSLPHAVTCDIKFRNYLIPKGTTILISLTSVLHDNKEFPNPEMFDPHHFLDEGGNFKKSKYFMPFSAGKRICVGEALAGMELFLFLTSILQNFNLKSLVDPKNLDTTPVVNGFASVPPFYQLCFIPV
Method in brief: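 Inhibition of CYP2C9 is scored as loss of luminescence, with 57uM sulphaphenazole defining 100% inhibition. Substrate Luciferin-H is used at 100uM, equal to its KM; enzyme at 10nM in 25mM KPO4, 60 min at 37C with NADPH regeneration.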

[7] = target: Cytochrome P450 3A4 (Homo sapiens) (UniProt P08684); test: qHTS Assay for Activators of Cytochrome P450 3A4 (AID 885); also: nearly all actives have a fitted effect of over 65% in size
Sequence of Cytochrome P450 3A4 (Homo sapiens) (P08684 whole entry, looked up): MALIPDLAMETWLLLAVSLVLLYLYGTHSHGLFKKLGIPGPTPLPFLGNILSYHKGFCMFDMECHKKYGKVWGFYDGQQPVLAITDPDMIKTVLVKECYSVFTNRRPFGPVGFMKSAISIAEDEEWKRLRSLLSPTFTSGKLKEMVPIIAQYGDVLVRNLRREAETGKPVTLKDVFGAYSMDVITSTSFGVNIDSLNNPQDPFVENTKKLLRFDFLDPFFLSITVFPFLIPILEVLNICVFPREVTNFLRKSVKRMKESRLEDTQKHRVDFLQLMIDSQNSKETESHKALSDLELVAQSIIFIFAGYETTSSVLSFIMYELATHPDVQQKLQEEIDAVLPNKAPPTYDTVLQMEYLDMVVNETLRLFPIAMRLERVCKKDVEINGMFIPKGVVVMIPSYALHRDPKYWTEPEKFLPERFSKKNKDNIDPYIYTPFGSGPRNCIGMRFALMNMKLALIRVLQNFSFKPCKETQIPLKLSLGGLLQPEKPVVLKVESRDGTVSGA
Method in brief: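 Quantitative HTS format: compounds preincubated with 20nM human CYP3A4 and Luciferin-PPXE substrate at KM, reaction started by NADPH regeneration, stopped after 60 min, luciferase luminescence read 20 min later.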

[8] = target: Cytochrome P450 2C19 (Homo sapiens) (UniProt P33261); test: qHTS Assay for Inhibitors and Substrates of Cytochrome P450 2C19 (AID 899); also: nearly all actives have a fitted effect of over 60% in size; also: potency is read from the fitted curve at half-maximal effect
Sequence of Cytochrome P450 2C19 (Homo sapiens) (P33261 whole entry, looked up): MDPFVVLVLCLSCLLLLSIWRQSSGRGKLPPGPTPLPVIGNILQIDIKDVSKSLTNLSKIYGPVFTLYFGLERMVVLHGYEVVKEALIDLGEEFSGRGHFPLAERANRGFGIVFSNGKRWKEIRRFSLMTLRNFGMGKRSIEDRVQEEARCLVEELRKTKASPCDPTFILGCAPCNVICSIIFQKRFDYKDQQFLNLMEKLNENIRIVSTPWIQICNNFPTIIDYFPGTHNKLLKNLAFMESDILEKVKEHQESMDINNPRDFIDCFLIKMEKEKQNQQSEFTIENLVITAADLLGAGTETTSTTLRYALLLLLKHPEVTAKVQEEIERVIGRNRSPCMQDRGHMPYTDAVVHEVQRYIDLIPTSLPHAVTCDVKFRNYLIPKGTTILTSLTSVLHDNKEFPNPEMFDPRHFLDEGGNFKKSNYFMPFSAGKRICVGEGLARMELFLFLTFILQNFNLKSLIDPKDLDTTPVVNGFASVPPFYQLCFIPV
Method in brief: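 5nM enzyme + 10uM Luciferin-H EGE (=KM), 50mM KPO4; cpd pin-transferred, 10 min 37C; NADPH regen, 60 min 37C; stopped w/ luciferin detection reagent, 20 min; luminescence. Normalized to 57uM ketoconazole (AC100).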

[9] = target: DNA dC->dU-editing enzyme APOBEC-3G (Homo sapiens) (UniProt Q9HC16); test: qHTS for inhibitors of Vif-A3G interactions: Validation (AID 588379)
Sequence of DNA dC->dU-editing enzyme APOBEC-3G (Homo sapiens) (Q9HC16 whole entry, looked up): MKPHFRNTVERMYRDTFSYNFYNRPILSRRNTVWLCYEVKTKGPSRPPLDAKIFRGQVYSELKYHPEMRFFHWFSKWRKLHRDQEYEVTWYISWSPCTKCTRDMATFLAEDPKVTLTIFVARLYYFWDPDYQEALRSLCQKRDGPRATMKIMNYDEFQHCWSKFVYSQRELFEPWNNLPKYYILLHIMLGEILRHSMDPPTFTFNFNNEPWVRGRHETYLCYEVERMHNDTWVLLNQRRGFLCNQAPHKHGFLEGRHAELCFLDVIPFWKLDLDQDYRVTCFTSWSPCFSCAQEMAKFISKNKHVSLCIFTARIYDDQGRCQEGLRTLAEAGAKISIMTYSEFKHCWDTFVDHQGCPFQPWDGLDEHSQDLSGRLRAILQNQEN
Method in brief: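 HeLa cells stably expressing Vif and A3G-eYFP, 700 cells/well, incubated overnight at 37 deg C, then exposed to compound overnight at 37 deg C. Inhibition of Vif-mediated degradation read as increased yellow fluorescence (Ex 488/Em 500-530) by laser-scanning cytometry.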

[10] = target: Cytochrome P450 2D6 (Homo sapiens) (UniProt P10635); test: qHTS Assay for Inhibitors and Substrates of Cytochrome P450 2D6 (AID 891);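 also: luciferin methyl ether substrate demethylated by CYP2D6 with NADPH regeneration; nearly all actives have a fitted effect of over 60% in size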
Sequence of Cytochrome P450 2D6 (Homo sapiens) (P10635 whole entry, looked up): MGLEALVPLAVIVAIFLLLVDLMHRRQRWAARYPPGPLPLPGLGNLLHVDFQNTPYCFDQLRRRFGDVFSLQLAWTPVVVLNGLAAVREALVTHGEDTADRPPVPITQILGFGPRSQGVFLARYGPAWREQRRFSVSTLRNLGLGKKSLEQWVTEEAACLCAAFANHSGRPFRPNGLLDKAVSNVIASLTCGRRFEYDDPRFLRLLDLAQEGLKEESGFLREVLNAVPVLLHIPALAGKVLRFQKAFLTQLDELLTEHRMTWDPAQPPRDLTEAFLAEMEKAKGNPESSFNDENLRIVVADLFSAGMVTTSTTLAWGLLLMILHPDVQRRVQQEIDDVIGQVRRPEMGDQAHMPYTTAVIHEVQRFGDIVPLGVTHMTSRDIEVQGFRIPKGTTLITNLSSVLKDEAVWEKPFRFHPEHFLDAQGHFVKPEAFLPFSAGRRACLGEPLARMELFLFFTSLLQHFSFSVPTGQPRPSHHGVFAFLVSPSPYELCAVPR
Method in brief: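 Human CYP2D6 (5 nM) with 30 uM Luciferin-ME EGE (at Km) in 100 mM KPO4, compound preincubated 10 min, then NADPH regeneration system for 60 min at room temperature. Luciferin read by luminescence; normalized to 1.43 uM quinidine.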

[11] = target: Luciferin 4-monooxygenase (Photinus pyralis) (UniProt P08659); test: Biochemical firefly luciferase enzyme assay for NPC (AID 624030);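 also: purified P. pyralis luciferase at 10 nM with luciferin and ATP substrate; series mostly up to about 59 µM; nearly all actives have a fitted effect of over 70% in size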
Sequence of Luciferin 4-monooxygenase (Photinus pyralis) (P08659 whole entry, looked up): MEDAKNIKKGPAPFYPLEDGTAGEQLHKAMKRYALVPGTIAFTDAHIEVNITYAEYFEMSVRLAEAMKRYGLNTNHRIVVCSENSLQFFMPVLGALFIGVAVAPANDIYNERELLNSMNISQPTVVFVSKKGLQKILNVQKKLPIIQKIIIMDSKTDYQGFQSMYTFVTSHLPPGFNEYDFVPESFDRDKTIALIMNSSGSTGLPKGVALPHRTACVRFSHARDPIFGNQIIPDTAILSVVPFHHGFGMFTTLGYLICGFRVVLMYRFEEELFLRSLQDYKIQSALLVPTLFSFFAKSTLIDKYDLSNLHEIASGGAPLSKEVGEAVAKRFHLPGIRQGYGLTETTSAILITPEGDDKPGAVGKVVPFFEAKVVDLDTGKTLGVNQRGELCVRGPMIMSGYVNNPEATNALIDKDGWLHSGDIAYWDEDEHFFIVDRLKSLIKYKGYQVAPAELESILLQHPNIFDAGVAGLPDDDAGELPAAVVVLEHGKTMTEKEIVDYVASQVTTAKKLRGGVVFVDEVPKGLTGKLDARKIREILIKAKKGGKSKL
Method in brief: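 Direct inhibition of firefly luciferase enzyme (10 nM final, 50 mM Tris Acetate) assessed by luminescence within 5 minutes. Percent activity scaled between DMSO and PTC124 positive control, with concentration-effect curves classified by fit quality and response.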

Row | Compound | Potency [1] | Potency [2] | Potency [3] | Potency [4] | Potency [5] | Potency [6] | Potency [7] | Potency [8] | outcome [9] | Potency [10] | Potency [11]
1 | O=c1c(O)c(-c2ccc(O)cc2)oc2cc(O)ccc12 | 0.1 µM (active) | > 46 µM (inactive) | > 46 µM (inactive) | inactive | inactive | 10 µM (active) | inactive | 15.8 µM (active) | inactive |  | 
2 | O=c1c(O)c(-c2ccc(O)cc2)oc2ccc(O)cc12 | 0.2 µM (active) | > 46 µM (inactive) | > 46 µM (inactive) | inactive | inactive |  | inactive | inactive | inactive | inactive | 
3 | COc1cc2ccc(=O)oc2c(O)c1OCC=C(C)C | 1.58 µM (active) | > 46 µM (inactive) | > 46 µM (inactive) | inactive | inactive |  | inactive | 10 µM (active) | inactive |  | 
4 | COc1cc(O)c2c(=O)cc(-c3ccccc3)oc2c1 | 0.0251 µM (active) | > 46 µM (inactive) | > 46 µM (inactive) | inactive |  |  | inactive | 0.398 µM (active) | inactive | inactive | 
5 | CC(C)OC(=O)c1cc2c(OC[C@@H](O)CNC(C)(C)C)cccc2[nH]1 | 31.6 µM (active) | > 46 µM (inactive) | > 46 µM (inactive) | inactive |  |  |  |  | inactive |  | inactive
6 | COc1cccc2oc(-c3ccc(O)cc3)cc(=O)c12 | 0.398 µM (active) | > 46 µM (inactive) | > 46 µM (inactive) | inactive |  | 12.6 µM (active) | inactive | 10 µM (active) | inactive |  | 
7 | OC[C@@H]1O[C@@H](n2cnc3c(NCc4ccco4)ncnc32)[C@H](O)[C@H]1O | inactive | > 46 µM (inactive) | > 46 µM (inactive) | inactive | inactive | inactive |  | inactive |  | inactive | 
8 | CCCc1c(OCCCOc2ccc(OCC(=O)O)cc2)ccc(CC=O)c1O | 31.6 µM (active) | > 46 µM (inactive) | > 46 µM (inactive) | inactive | inactive |  |  |  | inactive |  | 
9 | O=C(/C=C\c1ccc(O)c(O)c1)O[C@H]1C[C@@](O)(C(=O)O)C[C@H](O)[C@@H]1O | inactive | > 46 µM (inactive) | > 46 µM (inactive) | inactive | inactive | inactive |  | inactive |  | inactive | 
